Test results: the supplement of paper PMC10849652
Targets with a hit are over-represented here; the source holds about 7,900 in all. About 0.6% of all pairs of compound and target were hits. Values without a mark were called inactive.

Experiments:
Assay in all cases: log2 fold change, soluble protein after heating vs DMSO (PISA); higher = thermal stabilisation; K562 cells, 10 uM, 30 min; active = over 0.2 and 3.5 SD of the protein, either way, in both replicates (recomputed)
[1] = compound: NC(=O)Nc1cc(-c2cccc(F)c2)sc1C(=O)N[C@H]1CCCNC1
Procedure, shortened: (§1)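 Aliquots of K562 cells (2×10^6 cells/mL) treated with 10 μM compound for 30 min were heated for 3 min over 48°C-58°C. After pooling and extraction in PBS with 0.5% NP-40 at 4°C, soluble protein from a 21,000xg, 90 min spin was quantified by TMTpro 16plex LC-MS/MS with channel sums equalised. Thermal stability is expressed against control samples, from duplicates, as a log2 fold change.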

[2] = compound: NC(=O)c1cnc(N[C@@H]2CCCC[C@@H]2N)nc1Nc1cccc(-n2nccn2)c1
Procedure, shortened: as §1

[3] = compound: NC1(c2ccc(-c3nc4ccn5c(=O)[nH]nc5c4cc3-c3ccccc3)cc2)CCC1
Procedure, shortened: as §1

[4] = compound: NCC(=O)Nc1ccc(-n2nc(C(F)(F)F)cc2-c2ccc3c(ccc4ccccc43)c2)cc1
Procedure, shortened: as §1

entinostat = compound: Nc1ccccc1NC(=O)c1ccc(CNC(=O)OCc2cccnc2)cc1 [entinostat]
Procedure, shortened: as §1

vorinostat = compound: O=C(CCCCCCC(=O)Nc1ccccc1)NO [vorinostat]
Procedure, shortened: as §1

citarinostat = compound: O=C(CCCCCCNC(=O)c1cnc(N(c2ccccc2)c2ccccc2Cl)nc1)NO [citarinostat]
Procedure, shortened: as §1

silmitasertib = compound: O=C(O)c1ccc2c(c1)nc(Nc1cccc(Cl)c1)c1ccncc12 [silmitasertib]
Procedure, shortened: as §1

[5] = compound: O=C1NC(=O)C(c2cnc3ccccn23)=C1c1cn2c3c(cc(F)cc13)CN(C(=O)N1CCCCC1)CC2
Procedure, shortened: as §1

[6] = compound: c1cc(OCCN2CCCCC2)cc(-c2n[nH]c3ccc(-c4nnc[nH]4)cc23)c1
Procedure, shortened: as §1

entospletinib = compound: c1cn2cc(-c3ccc4cn[nH]c4c3)nc(Nc3ccc(N4CCOCC4)cc3)c2n1 [entospletinib]
Procedure, shortened: as §1

UniProt Q8N1G2, sequence (Q8N1G2 whole entry, looked up): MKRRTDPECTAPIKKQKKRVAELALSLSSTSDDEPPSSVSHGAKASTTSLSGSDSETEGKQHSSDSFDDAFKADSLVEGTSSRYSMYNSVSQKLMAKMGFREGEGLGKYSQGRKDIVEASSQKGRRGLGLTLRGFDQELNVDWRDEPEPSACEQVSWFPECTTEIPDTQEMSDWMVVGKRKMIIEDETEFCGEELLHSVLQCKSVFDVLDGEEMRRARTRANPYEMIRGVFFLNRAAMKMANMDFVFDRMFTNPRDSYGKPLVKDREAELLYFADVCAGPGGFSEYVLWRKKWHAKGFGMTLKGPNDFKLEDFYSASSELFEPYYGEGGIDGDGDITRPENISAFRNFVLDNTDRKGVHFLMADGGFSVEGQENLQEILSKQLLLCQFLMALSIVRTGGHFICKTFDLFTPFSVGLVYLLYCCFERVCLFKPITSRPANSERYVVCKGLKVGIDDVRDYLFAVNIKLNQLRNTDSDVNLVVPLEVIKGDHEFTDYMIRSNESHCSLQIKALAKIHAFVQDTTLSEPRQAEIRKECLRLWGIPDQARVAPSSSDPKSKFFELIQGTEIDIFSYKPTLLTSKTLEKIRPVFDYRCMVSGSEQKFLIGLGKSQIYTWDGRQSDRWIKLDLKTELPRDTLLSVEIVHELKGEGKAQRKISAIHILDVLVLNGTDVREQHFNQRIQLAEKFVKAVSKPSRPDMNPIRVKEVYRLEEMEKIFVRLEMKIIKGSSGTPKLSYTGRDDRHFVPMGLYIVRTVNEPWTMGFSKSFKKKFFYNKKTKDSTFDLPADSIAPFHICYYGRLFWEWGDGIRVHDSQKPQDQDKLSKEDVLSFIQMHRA
UniProt P23786, sequence (P23786 whole entry, looked up): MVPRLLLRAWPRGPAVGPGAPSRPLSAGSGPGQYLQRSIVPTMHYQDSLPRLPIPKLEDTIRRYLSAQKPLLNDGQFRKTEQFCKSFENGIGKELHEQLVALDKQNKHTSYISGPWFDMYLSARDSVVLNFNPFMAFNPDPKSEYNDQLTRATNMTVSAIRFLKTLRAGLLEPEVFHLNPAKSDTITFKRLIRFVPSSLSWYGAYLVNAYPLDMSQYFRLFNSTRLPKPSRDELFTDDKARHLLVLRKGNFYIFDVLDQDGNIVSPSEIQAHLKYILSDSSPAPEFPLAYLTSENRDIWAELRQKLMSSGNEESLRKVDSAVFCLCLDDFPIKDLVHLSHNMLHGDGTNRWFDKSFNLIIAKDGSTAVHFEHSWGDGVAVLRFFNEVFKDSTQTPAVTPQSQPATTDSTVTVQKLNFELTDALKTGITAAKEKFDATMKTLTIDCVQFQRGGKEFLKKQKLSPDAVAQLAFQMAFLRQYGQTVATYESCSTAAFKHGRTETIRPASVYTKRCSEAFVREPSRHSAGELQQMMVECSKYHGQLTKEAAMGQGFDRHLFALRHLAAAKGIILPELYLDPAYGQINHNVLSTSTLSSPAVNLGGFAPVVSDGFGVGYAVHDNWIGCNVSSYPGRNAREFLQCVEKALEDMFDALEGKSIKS
UniProt P48729, sequence (P48729 whole entry, looked up): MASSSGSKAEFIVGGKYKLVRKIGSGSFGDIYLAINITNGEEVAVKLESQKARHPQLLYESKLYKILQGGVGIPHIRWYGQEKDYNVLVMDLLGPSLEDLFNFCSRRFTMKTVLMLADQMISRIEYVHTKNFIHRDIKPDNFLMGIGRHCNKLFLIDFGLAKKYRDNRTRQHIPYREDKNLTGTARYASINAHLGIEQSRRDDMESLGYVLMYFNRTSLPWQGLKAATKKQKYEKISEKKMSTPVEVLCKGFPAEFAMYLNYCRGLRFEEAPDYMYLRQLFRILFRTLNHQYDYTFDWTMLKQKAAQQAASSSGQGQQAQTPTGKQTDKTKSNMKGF
UniProt Q9BT78, sequence (Q9BT78 whole entry, looked up): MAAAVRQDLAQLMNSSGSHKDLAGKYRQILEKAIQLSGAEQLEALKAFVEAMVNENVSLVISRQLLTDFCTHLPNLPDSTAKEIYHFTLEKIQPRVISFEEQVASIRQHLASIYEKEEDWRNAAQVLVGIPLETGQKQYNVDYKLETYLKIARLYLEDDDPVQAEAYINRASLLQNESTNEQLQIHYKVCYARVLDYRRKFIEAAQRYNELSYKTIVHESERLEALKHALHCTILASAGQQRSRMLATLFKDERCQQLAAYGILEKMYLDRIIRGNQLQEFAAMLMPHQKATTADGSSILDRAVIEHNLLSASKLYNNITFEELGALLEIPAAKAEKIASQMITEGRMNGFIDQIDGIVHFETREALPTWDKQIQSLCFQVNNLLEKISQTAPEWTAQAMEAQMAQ
UniProt P50750, sequence (P50750 whole entry, looked up): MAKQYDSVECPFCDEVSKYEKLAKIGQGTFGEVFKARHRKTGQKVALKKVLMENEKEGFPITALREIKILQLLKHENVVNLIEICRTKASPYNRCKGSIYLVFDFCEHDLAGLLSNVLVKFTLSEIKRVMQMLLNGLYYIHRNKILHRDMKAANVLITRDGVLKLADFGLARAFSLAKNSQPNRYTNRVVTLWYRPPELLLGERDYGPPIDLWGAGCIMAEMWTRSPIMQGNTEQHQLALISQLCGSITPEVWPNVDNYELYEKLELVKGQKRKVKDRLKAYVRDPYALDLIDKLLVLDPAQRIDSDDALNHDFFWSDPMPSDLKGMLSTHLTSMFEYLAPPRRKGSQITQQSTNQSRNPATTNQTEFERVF
UniProt Q8IWV2, sequence (Q8IWV2 whole entry, looked up): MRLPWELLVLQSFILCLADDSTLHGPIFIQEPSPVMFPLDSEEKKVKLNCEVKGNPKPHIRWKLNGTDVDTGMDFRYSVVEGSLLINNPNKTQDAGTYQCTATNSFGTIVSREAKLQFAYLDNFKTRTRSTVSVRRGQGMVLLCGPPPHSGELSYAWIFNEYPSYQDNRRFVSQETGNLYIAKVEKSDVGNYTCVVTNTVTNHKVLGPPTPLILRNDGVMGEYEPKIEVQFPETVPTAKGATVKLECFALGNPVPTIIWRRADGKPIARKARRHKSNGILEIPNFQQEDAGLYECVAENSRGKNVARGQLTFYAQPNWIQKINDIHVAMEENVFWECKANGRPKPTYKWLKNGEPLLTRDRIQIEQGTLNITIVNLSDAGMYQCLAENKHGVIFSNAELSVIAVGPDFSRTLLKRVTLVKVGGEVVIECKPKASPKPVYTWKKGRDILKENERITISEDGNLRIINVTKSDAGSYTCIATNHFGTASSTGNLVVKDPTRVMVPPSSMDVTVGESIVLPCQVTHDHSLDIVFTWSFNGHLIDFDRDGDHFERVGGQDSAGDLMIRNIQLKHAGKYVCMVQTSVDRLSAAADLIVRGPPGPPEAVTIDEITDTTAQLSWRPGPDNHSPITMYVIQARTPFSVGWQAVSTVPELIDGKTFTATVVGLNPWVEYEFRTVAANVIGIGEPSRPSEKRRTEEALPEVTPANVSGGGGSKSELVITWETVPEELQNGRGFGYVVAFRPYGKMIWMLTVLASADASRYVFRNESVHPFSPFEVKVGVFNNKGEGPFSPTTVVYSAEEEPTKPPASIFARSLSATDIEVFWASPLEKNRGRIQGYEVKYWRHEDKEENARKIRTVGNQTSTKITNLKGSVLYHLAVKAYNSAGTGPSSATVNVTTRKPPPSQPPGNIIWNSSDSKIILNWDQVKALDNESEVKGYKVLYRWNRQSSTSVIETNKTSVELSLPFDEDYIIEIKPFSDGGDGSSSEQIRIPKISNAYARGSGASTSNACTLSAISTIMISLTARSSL
UniProt Q7KZN9, sequence (Q7KZN9 whole entry, looked up): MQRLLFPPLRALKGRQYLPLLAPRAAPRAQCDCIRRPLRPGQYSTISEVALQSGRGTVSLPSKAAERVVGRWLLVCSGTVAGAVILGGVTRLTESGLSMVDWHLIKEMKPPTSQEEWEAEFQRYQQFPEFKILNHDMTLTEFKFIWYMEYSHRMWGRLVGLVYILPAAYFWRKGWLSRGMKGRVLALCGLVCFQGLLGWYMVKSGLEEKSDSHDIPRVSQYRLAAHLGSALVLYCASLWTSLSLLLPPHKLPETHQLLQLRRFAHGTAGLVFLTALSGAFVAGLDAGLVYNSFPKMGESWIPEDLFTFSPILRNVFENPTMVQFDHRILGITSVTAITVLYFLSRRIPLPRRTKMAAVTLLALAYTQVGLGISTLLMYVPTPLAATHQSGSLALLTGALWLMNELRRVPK
UniProt P35790, sequence (P35790 whole entry, looked up): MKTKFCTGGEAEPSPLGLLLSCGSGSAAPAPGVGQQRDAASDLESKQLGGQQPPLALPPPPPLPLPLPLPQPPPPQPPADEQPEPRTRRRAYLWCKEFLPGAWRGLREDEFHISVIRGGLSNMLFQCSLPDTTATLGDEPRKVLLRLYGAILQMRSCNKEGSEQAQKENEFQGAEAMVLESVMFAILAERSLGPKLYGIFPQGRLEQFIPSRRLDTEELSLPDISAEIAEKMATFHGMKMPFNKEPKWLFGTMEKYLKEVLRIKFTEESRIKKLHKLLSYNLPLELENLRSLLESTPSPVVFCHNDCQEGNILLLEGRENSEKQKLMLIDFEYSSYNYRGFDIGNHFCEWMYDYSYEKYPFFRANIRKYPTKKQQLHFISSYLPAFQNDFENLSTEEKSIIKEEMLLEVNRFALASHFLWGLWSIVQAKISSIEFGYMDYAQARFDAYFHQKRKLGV
UniProt Q96JB5, sequence (Q96JB5 whole entry, looked up): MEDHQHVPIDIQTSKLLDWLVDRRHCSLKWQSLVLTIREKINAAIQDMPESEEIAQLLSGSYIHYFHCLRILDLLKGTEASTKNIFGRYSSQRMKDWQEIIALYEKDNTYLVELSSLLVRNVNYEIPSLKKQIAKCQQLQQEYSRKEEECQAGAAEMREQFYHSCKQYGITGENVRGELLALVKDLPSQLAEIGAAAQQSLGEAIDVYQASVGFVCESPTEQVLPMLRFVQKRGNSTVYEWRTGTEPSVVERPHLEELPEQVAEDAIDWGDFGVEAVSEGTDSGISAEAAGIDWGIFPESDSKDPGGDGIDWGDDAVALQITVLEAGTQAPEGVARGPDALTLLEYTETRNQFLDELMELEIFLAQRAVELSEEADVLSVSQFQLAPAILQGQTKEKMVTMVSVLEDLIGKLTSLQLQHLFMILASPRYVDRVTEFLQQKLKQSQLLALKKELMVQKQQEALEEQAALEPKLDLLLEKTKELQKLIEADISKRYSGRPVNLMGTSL

Target	log2 fold change [1]	log2 fold change [2]	log2 fold change [3]	log2 fold change [4]	log2 fold change (entinostat)	log2 fold change (vorinostat)	log2 fold change (citarinostat)	log2 fold change (silmitasertib)	log2 fold change [5]	log2 fold change [6]	log2 fold change (entospletinib)
CAMK2G isoform 6 (UniProt Q13555)	-0.306	-0.033	0.038	0.057	0.119	0.119	-0.02	0.158	0.177	-0.053	0.131
CBX1 (UniProt P83916)	0.02	-0.032	0.025	0.004	0.017	-0.036	-0.035	0.045	0.006	-0.034	0.066
CPT1A (UniProt P50416)	-0.068	-0.012	0.117	-0.001	-0.005	-0.017	0.053	0.037	-0.014	0.071	0.019
CDK9 isoform 2 (UniProt P50750)	-0.05	-0.038	-0.057	0.22	0.005	0.102	-0.002	-0.015	0.152	-0.084	0.012
CDK19 (UniProt Q9BWU1)	-0.131	-0.135	-0.093	-0.018	-0.085	0.016	-0.265	0.327	0.16	-0.089	-0.013
CLASP2 isoform 3 (UniProt O75122)	0.018	-0.018	-0.147	-0.036	0.02	0.069	0.09	-0.033	-0.153	-0.055	-0.046
CSNK1A1 (UniProt P48729)	-0.067	-0.001	0.031	0.019	0.023	-0.087	0.016	0.048	0.243	-0.084	0.009
CNOT1 (UniProt A5YKK6)	0	0.01	-0.075	-0.026	0.024	0.035	0.05	0.055	0.004	-0.032	0.014
CRK (UniProt P46108)	-0.81 (active)	0.004	-0.063	-0.011	0.026	-0.002	0.061	0.062	-0.016	-0.016	-0.022
CMTR1 (UniProt Q8N1G2)	-0.022	-0.015	-0.135	-0.01	-0.025	0.026	0.002	0.004	-0.083	-0.009	-0.016
CASP8 isoform 9 (UniProt Q14790)	-0.06	-0.051	-0.186	-0.151	-0.119	-0.021	-0.048	0.12	0.008	0.009	0.005
COMMD2 (UniProt Q86X83)	-0.007	-0.034	-0.098	0.039	-0.062	0.049	0.011	0.053	0.011	-0.08	0.015
CEPT1 (UniProt Q9Y6K0)	-0.065	-0.101	-0.215	-0.156	0.065	-0.078	-0.023	-0.014	-0.054	-0.085	0.033
COQ7 (UniProt Q99807)	-0.12	-0.009	-0.076	-0.007	0	-0.032	0.083	0.008	-0.002	0.015	0.026
CHD4 isoform 2 (UniProt Q14839)	-0.043	-0.07	-0.122	-0.039	0.022	0.049	0.063	0.099	-0.023	-0.069	0.007
CPD (UniProt O75976)	0.002	0.032	-0.101	-0.008	0.016	0.019	0.018	0.032	-0.034	-0.111	0.011
CD55 isoform 7 (UniProt P08174)	-0.048	0.028	0.128	0.108	0.018	-0.044	0.009	-0.006	-0.043	-0.047	-0.006
CERT isoform 3 (UniProt Q9Y5P4)	-0.323 (active)	-0.103	-0.101	-0.045	-0.008	-0.025	0.065	0.034	0	-0.418 (active)	0.019
CCDC59 (UniProt Q9P031)	-0.033	0.122	0.166	0.139	-0.149	-0.099	-0.178	0.154	0.21	0.07	0.002
CRYM-AS1 (UniProt A6NIL9)	0.038	-0.014	0.27	0.042	-0.101	0.014	0.021	0.031	-0.076	-0.135	-0.459
CLPTM1L (UniProt Q96KA5)	-0.007	0.007	-0.148	-0.019	0.025	0.023	0.044	0.02	-0.072	0.002	-0.025
COX15 (UniProt Q7KZN9)	0.003	-0.009	-0.043	-0.013	0.004	-0.017	0.048	0.022	0.028	-0.064	-0.169
CHCHD1 (UniProt Q96BP2)	0.017	-0.142	-0.149	-0.023	0.03	0.023	0.009	0.031	-0.015	-0.169	-0.004
CLINT1 isoform 3 (UniProt Q14677)	0.106	-0.027	0.078	0.058	-0.052	-0.035	-0.048	0.008	0.024	0.015	0.111
CHCHD4 isoform 2 (UniProt Q8N4Q1)	0.335	0.06	-0.007	0.084	0.339	0.442	-0.013	0.038	0.123	0.027	0.036
CHKA (UniProt P35790)	0.015	-0.316 (active)	0.014	0.012	-0.023	-0.034	-0.055	0.013	-0.011	-0.012	0.021
CA1 (UniProt P00915)	0.01	0.011	-0.013	0.012	-0.011	0.221 (active)	0.074	0.013	-0.014	-0.029	0.018

Target	log2 fold change [1]	log2 fold change [2]	log2 fold change [3]	log2 fold change [4]	log2 fold change (entinostat)	log2 fold change (vorinostat)	log2 fold change (citarinostat)	log2 fold change (silmitasertib)	log2 fold change [5]	log2 fold change [6]	log2 fold change (entospletinib)
CIR1 (UniProt Q86X95)	0.014	0.061	0.309	0.018	0	-0.056	0.06	0.105	0.067	0.024	0.024
CHMP4B (UniProt Q9H444)	0.255 (active)	-0.011	-0.065	-0.001	0.108	0.024	-0.044	-0.016	0.014	0.022	0.044
CCNH (UniProt P51946)	-0.043	-0.009	0.024	-0.02	-0.006	-0.028	0.015	0.02	-0.083	-0.027	-0.019
CNOT4 isoform 6 (UniProt O95628)	0.033	-0.046	-0.074	-0.026	-0.009	0.052	0.038	0.023	-0.043	-0.037	-0.008
CHST11 (UniProt Q9NPF2)	-0.045	0.068	-0.181	0.139	-0.027	0.001	0.276	-0.044	0.013	0.054	-0.1
COX5A (UniProt P20674)	0.019	0.103	0.117	0.024	0.024	-0.078	-0.041	-0.055	-0.228	-0.046	0.132
CTBS (UniProt Q01459)	0.088	-0.046	-0.268	-0.002	0.058	-0.017	-0.026	-0.003	0.051	-0.023	0.049
CDC42BPA isoform 6 (UniProt Q5VT25)	-0.325	-0.334	-0.06	-0.003	0.012	0.051	0.115	0.11	-0.041	-0.203	0.112
COX6B1 (UniProt P14854)	-0.039	-0.019	-0.146	0.007	0.085	-0.06	-0.007	-0.009	-0.126	-0.017	0.078
CD63 (UniProt P08962)	-0.026	-0.001	-0.05	-0.035	-0.004	-0.066	0.026	0.02	0.051	-0.063	-0.049
CDK5RAP3 isoform 4 (UniProt Q96JB5)	-0.025	-0.029	-0.092	-0.097	0.056	0.04	0.065	-0.004	-0.04	0.019	-0.057
CDK5RAP1 (UniProt Q96SZ6)	-0.107	0.047	-0.114	0.199	-0.008	-0.089	-0.055	0.06	-0.023	-0.031	0.03
CMTM3 (UniProt Q96MX0)	-0.056	-0.033	-0.08	0.072	-0.03	-0.087	-0.118	0.009	0.096	-0.189	0.043
CNTN4 (UniProt Q8IWV2)	0.016	-0.056	0.614	-0.085	-0.106	0.017	0.141	-0.197	-0.18	0.088	-0.148
CCDC9 (UniProt Q9Y3X0)	0.021	0.034	0.121	0.02	-0.088	-0.051	-0.069	-0.051	0.021	-0.015	0.115
CPQ (UniProt Q9Y646)	0.083	-0.01	-0.011	0.072	0.012	-0.043	0.038	-0.004	0.03	0.009	0.011
CDK5 (UniProt Q00535)	-0.045	-0.01	-0.065	-0.082	0.016	0.007	0.06	0.016	-0.1	-0.05	-0.022
CHAC2 (UniProt Q8WUX2)	0.022	-0.019	-0.008	-0.028	-0.017	-0.016	-0.232	0.022	-0.03	0.419 (active)	0.323
CSTF3 (UniProt Q12996)	0.011	-0.027	-0.046	-0.032	-0.032	-0.032	-0.021	0.029	0.027	0.012	-0.064
CPT2 (UniProt P23786)	-0.045	-0.264	0.193	-0.052	0.174	-0.097	-0.109	-0.08	0.014	0.157	0.206
CNOT2 (UniProt Q9NZN8)	-0.012	-0.014	-0.058	-0.087	-0.023	0.018	0.026	0.046	0.007	-0.058	-0.012
CLUH, A0A494C0R8	0.031	0.031	-0.003	-0.062	0.09	0.195	-0.026	0.046	0.118	-0.08	0.119
CRKL (UniProt P46109)	-1.11 (active)	-0.019	-0.015	-0.005	0.004	0.023	0.005	0.066	-0.031	-0.064	0.014
CCZ1 (UniProt P86791)	0.036	-0.072	-0.33 (active)	-0.077	0.006	0.013	-0.011	0.039	-0.01	-0.033	0.039
COPS4 (UniProt Q9BT78)	0.015	0.009	-0.032	0.036	0.01	0.027	0.031	-0.035	-0.01	0.027	0.003
CSNK1D (UniProt P48730)	-0.043	0.185	0.106	-0.02	-0.062	0	-0.025	0.054	0.107	0.173	0.109
COX7B (UniProt P24311)	0.094	-0.001	-0.028	0.02	-0.054	0.012	-0.013	0.039	0.036	-0.026	0.005
